Measured values taken from PubChem BioAssay (NCATS).
Several values for one entry are separate records, joined by “and”; a condition that tells them apart may be missing. Equal values may be shown once. Records with an inconclusive call do not appear. Activity calls are given as the source filed them. Calls follow the shape of the dose curve; as a rule, active = well fitted inhibition curve with a large enough effect; inconclusive = small, poorly fitted or top-dose-only effect; inactive = flat fitted curve, though single readings scatter.

What was measured:
[1] = test system: W2; test: qHTS profiling for inhibitors of Plasmodium falciparum proliferation (AID 504749); details: P. falciparum in erythrocytes, SYBR Green DNA, 72 h; series mostly up to 28.7 µM
Summary of the method: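 P. falciparum-infected erythrocytes (0.3% parasitemia, 2.5% hematocrit final) were exposed to compounds for 72 h at 37 C in 5% CO2, then lysed with SYBR Green buffer overnight at room temperature; parasite DNA fluorescence was normalized to artemisinin and DMSO controls.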

[2] = test system: HEK293; test: Cytotoxic Profiling of Annotated Libraries Using Quantitative High-Throughput Screening (AID 1296008); details: Five cell lines viability, CellTiter-Glo ATP luminescence, 48-72 h; max response: hits give low values; as to max response: % is scaled to controls: 0 for no effect and ±100 for the full control effect
Summary of the method: (§1)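 Compounds were pin-transferred onto cells and incubated 48 or 72 hr at 37 degree Celsius, 95% humidity. CellTiter-Glo was added, plates sat 10 min at room temperature, then ATP-coupled luminescence was imaged as the viability read-out.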

[3] = test system: MCC-13; test: qHTS assay to identify novel small-molecules to repurpose for Merkel cell carcinoma treatment (AID 1296009); details: MCC and control cell lines, CellTiter-Glo viability, 72 h; series mostly up to 46 µM
Summary of the method: (§2)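 Cells exposed to NPC (8-point) and MIPE (11-point) compound dilutions for 72 hr at 37 degree celsius; viability read by CellTiter-Glo luminescence, normalized to no-cell and DMSO in-plate controls.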

[4] = test system: MCC-26; test: as above; details: MCC and control cell lines, CellTiter-Glo viability, 72 h; series mostly up to 46 µM
Summary of the method: as §2

[5] = test system: HaCat; test: Cytotoxic Profiling of Annotated Libraries Using Quantitative High-Throughput Screening (AID 1296008); details: Five cell lines viability, CellTiter-Glo ATP luminescence, 48-72 h; max response: hits give low values; as to max response: % is scaled to controls: 0 for no effect and ±100 for the full control effect
Summary of the method: as §1

[6] = test system: KB-3-1; test: as above; details: Five cell lines viability, CellTiter-Glo ATP luminescence, 48-72 h; max response: hits give low values
Summary of the method: as §1

[7] = test system: NIH3T3; test: as above; details: Five cell lines viability, CellTiter-Glo ATP luminescence, 48-72 h; max response: hits give low values
Summary of the method: as §1

[8] = test system: HACAT; test: qHTS assay to identify novel small-molecules to repurpose for Merkel cell carcinoma treatment (AID 1296009); details: MCC and control cell lines, CellTiter-Glo viability, 72 h; at 44.8 µM (top of the series) unless noted
Summary of the method: as §2

[9] = test system: HEK293T; test: as above; details: MCC and control cell lines, CellTiter-Glo viability, 72 h; at 44.8 µM (top of the series) unless noted
Summary of the method: as §2
Also: nearly all actives have a fitted effect of over 60% in size.
Potency is read from the fitted curve at half-maximal effect.

C#C[C@]1(O)CC[C@H]2[C@@H]3CCC4=Cc5oncc5C[C@]4(C)[C@H]3CC[C@@]21C
active: Potency [2] 21.1 µM
inactive: Potency [1] | Potency [3] | Potency [4]

O=C(Nc1ncc([N+](=O)[O-])s1)c1cccs1
inactive: Potency [1] | max response [5] -23.3%
active: Potency [2] 15 µM

CN=C(N)NCCC[C@H](N)C(=O)O
inactive: max response [6] -24.2% and -3.13% and -1.75%

CCN(CC)CCNC(=O)COc1ccc(OC)cc1
inactive: max response [2] 4.77% | max response [6] 7.84% | max response [7] -6.7% | Potency [3]

NS(=O)(=O)c1cc(C(=O)O)cc(N2CCCC2)c1Oc1ccccc1
inactive: max response [2] 2.69% | max response [5] -7.61% | max response [7] -1.53% | Potency [3]

CN1CCC[C@@H]1CCO[C@](C)(c1ccccc1)c1ccc(Cl)cc1
inactive: max response [6] -2.14% | Potency [4]
active: Potency [1] 13.5 µM | Potency [2] 15 µM | Potency [5] 26.6 µM

O=c1[nH]c(=O)n([C@H]2C[C@H](O)[C@@H](CO)O2)cc1F
active: Potency [2] 0.0299 µM | Potency [5] 0.0084 µM | Potency [7] 6 nM
inactive: Potency [1]

CCCCCCCCCCCCCC[N+](C)(C)Cc1ccccc1
active: Potency [1] 4.26 µM | Potency [2] 2.99 µM | Potency [5] 11.9 µM | Potency [4] 21.1 µM

C[C@@H](O)[C@H]1C(=O)N2C(C(=O)O)=C([C@H]3CCCO3)S[C@H]12
inactive: max response [2] -1.4% | outcome [5] | outcome [7] | outcome [8] | Potency [3] | Potency [4]

CC(=O)OC[C@H]1O[C@@H](n2ncc(=O)[nH]c2=O)[C@H](OC(C)=O)[C@@H]1OC(C)=O
active: Potency [2] 0.944 µM
inactive: Potency [1] | max response [5] -1.52% | Potency [3] | Potency [4]

O=C1OC2(c3ccccc31)c1cc(Br)c(O)c(Br)c1Oc1c2cc(Br)c(O)c1Br
inactive: outcome [2] | outcome [5] | max response [7] -4.74% | outcome [8] | outcome [9] | Potency [3]

Cc1ccc(S(=O)(=O)NC(=O)NC2CCCC2)cc1
inactive: Potency [1] | max response [2] -5.76% | max response [5] 2.64% | max response [6] 5.86% | max response [7] 3.93% | Potency [3] | Potency [4]

CCCCCCCCNC(C)C(O)c1ccc(SC(C)C)cc1 (stereo not drawn)
active: Potency [1] 0.169 µM | Potency [2] 13.3 µM
inactive: max response [6] 7.32%

CCC(C(=O)OCCOCCN(CC)CC)c1ccccc1 (stereo not drawn)
active: Potency [1] 12 µM
inactive: max response [2] -19.3% | outcome [5] | outcome [7] | outcome [8] | Potency [3] | Potency [4]
